Test results taken from PMC5700166.

These sequences were tested against T1, GST-Nv-NF-kB (Ser allele) (Nematostella vectensis, UniProt A7UNT2 2-411) (assay: protein-binding microarray (PBM); PBM: ~300 nM protein, 6 mM HEPES pH 7.8, 80 mM KCl, 0.5 mM EDTA, 0.5 mM EGTA, 6% glycerol, 35 ng/ul poly-dIdC, 1% milk, 1 h, room temperature; Ap Aiptasia and Nv Nematostella (sea anemones) / Co Capsaspora / Aq Amphimedon (sponge) / Dm Drosophila / Hu human; RHD is the Rel homology domain; high values mean tight binding). Conditions: dsDNA, one strand shown.
T1 sequence: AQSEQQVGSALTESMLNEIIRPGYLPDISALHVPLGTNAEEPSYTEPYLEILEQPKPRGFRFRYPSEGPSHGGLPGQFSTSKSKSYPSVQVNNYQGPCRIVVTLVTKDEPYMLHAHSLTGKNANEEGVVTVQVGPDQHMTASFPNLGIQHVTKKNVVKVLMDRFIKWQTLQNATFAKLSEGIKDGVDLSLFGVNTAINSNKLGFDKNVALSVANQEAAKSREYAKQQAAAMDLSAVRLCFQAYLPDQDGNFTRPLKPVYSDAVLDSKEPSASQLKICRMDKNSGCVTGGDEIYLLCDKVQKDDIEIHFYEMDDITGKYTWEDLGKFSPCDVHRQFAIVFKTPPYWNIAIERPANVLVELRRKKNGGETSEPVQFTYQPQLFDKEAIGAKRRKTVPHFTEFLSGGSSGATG
Work on “CCGATTAACATCAGGTATTCCCATGATGTTAATCGGGTCTTGATTCGCTTGACGCTGCTG” yielded a binding signal of 2.85 z-score. “CCGATTAACATCAATTTACCCACTGATGTTAATCGGGTCTTGATTCGCTTGACGCTGCTG” gave a binding signal of 2.27 z-score. Sequence “CCGATTAACATCAGCTTGGGAAATGATGTTAATCGGGTCTTGATTCGCTTGACGCTGCTG” has a binding signal of 1.58 z-score. In the case of “CCGATTAACATCATGGGTGGGAATGATGTTAATCGGGTCTTGATTCGCTTGACGCTGCTG”, the binding signal was 1.12 z-score. For “CCGATTAACATCAGGGAAAGTAATGATGTTAATCGGGTCTTGATTCGCTTGACGCTGCTG”, the binding signal was 5.14 z-score. For “CCGATTAACATCAGAAAATTACCTGATGTTAATCGGGTCTTGATTCGCTTGACGCTGCTG”, the binding signal was 5.7 z-score. “CCGATTAACATCACGGACTCCCCTGATGTTAATCGGGTCTTGATTCGCTTGACGCTGCTG” showed a binding signal of 4.46 z-score. With “CCGATTAACATCAGGGAATTACATGATGTTAATCGGGTCTTGATTCGCTTGACGCTGCTG” the binding signal was 4.68 z-score. “CCGATTAACATCAGAAATCCCACTGATGTTAATCGGGTCTTGATTCGCTTGACGCTGCTG” showed a binding signal of 1.91 z-score. “CCGATTAACATCAAAGTGTCCCCTGATGTTAATCGGGTCTTGATTCGCTTGACGCTGCTG” showed a binding signal of 4.51 z-score. With “CCGATTAACATCACGGGACTCCCTGATGTTAATCGGGTCTTGATTCGCTTGACGCTGCTG” the binding signal was 3.64 z-score. “CCGATTAACATCAAACACCCCCCTGATGTTAATCGGGTCTTGATTCGCTTGACGCTGCTG” gave a binding signal of 4.8 z-score. Work on “CCGATTAACATCACGGAAAACCCTGATGTTAATCGGGTCTTGATTCGCTTGACGCTGCTG” yielded a binding signal of 1.92 z-score. Work on “CCGATTAACATCAAATGGGAATTTGATGTTAATCGGGTCTTGATTCGCTTGACGCTGCTG” yielded a binding signal of 4.87 z-score. For “CCGATTAACATCAGATGTCCCCCTGATGTTAATCGGGTCTTGATTCGCTTGACGCTGCTG”, the binding signal was 4.47 z-score. With “CCGATTAACATCACGGAACTCCCTGATGTTAATCGGGTCTTGATTCGCTTGACGCTGCTG” the binding signal was 3.15 z-score. For “CCGATTAACATCAAAAAAACCCATGATGTTAATCGGGTCTTGATTCGCTTGACGCTGCTG”, the binding signal was 4.6 z-score. “CCGATTAACATCAGGGGTTTCCATGATGTTAATCGGGTCTTGATTCGCTTGACGCTGCTG” was tested, and the binding signal was 4 z-score. For “CCGATTAACATCACTGGGAAAACTGATGTTAATCGGGTCTTGATTCGCTTGACGCTGCTG”, the binding signal was 3.57 z-score. Work on “CCGATTAACATCACTGGGAATTCTGATGTTAATCGGGTCTTGATTCGCTTGACGCTGCTG” yielded a binding signal of 3 z-score. In the case of “CCGATTAACATCAGGGGAGTGTATGATGTTAATCGGGTCTTGATTCGCTTGACGCTGCTG”, the binding signal was 4.51 z-score. Sequence “CCGATTAACATCAGAGTTTCCCATGATGTTAATCGGGTCTTGATTCGCTTGACGCTGCTG” has a binding signal of 3.14 z-score. Sequence “CCGATTAACATCAGAATTACCCATGATGTTAATCGGGTCTTGATTCGCTTGACGCTGCTG” has a binding signal of 3.26 z-score. Sequence “CCGATTAACATCAGGAGAACCCCTGATGTTAATCGGGTCTTGATTCGCTTGACGCTGCTG” has a binding signal of 1.24 z-score. In the case of “CCGATTAACATCAGGATCTTCCCTGATGTTAATCGGGTCTTGATTCGCTTGACGCTGCTG”, the binding signal was 1.87 z-score. “CCGATTAACATCAAAACAGCCCCTGATGTTAATCGGGTCTTGATTCGCTTGACGCTGCTG” gave a binding signal of 3.68 z-score. Work on “CCGATTAACATCAGACTGGGAAATGATGTTAATCGGGTCTTGATTCGCTTGACGCTGCTG” yielded a binding signal of 1.66 z-score. “CCGATTAACATCATTTCCCAAAATGATGTTAATCGGGTCTTGATTCGCTTGACGCTGCTG” showed a binding signal of 2.41 z-score. With “CCGATTAACATCACCCAGGGAAATGATGTTAATCGGGTCTTGATTCGCTTGACGCTGCTG” the binding signal was 1.97 z-score. In the case of “CCGATTAACATCACGGGTTTTTCTGATGTTAATCGGGTCTTGATTCGCTTGACGCTGCTG”, the binding signal was 3.59 z-score. “CCGATTAACATCAATGTCCCCCCTGATGTTAATCGGGTCTTGATTCGCTTGACGCTGCTG” gave a binding signal of 4.42 z-score. “CCGATTAACATCAAGGAATACCCTGATGTTAATCGGGTCTTGATTCGCTTGACGCTGCTG” showed a binding signal of 4.74 z-score. Sequence “CCGATTAACATCAAATATTCCCATGATGTTAATCGGGTCTTGATTCGCTTGACGCTGCTG” has a binding signal of 4.14 z-score. “CCGATTAACATCAGGGCAGCCCCTGATGTTAATCGGGTCTTGATTCGCTTGACGCTGCTG” gave a binding signal of 2.79 z-score. “CCGATTAACATCACCAAAATCCCTGATGTTAATCGGGTCTTGATTCGCTTGACGCTGCTG” was tested, and the binding signal was 2.71 z-score. “CCGATTAACATCAGGAAGTTCCCTGATGTTAATCGGGTCTTGATTCGCTTGACGCTGCTG” gave a binding signal of 2.53 z-score. For “CCGATTAACATCAGGGGACGCACTGATGTTAATCGGGTCTTGATTCGCTTGACGCTGCTG”, the binding signal was 4.02 z-score. Work on “CCGATTAACATCAGGGGGGGCACTGATGTTAATCGGGTCTTGATTCGCTTGACGCTGCTG” yielded a binding signal of 3.3 z-score. “CCGATTAACATCATGGTGGGAAATGATGTTAATCGGGTCTTGATTCGCTTGACGCTGCTG” showed a binding signal of 2.25 z-score.

These sequences were tested against GST-Hu-p50 (Homo sapiens, UniProt P19838 7-356) in the same assay as above. Conditions: dsDNA, one strand shown.
Sequence of GST-Hu-p50 (P19838 7-356): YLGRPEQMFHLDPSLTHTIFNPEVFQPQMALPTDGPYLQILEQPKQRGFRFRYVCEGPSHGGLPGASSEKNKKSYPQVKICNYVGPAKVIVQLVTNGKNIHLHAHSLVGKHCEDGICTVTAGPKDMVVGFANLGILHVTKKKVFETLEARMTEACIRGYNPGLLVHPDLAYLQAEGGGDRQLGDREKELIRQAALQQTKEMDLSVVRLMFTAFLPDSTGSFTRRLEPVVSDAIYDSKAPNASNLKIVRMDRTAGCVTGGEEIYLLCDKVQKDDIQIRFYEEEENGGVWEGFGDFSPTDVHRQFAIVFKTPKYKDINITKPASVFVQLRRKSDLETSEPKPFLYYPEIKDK
“CCGATTAACATCAGGTATTCCCATGATGTTAATCGGGTCTTGATTCGCTTGACGCTGCTG” was tested, and the binding signal was 1.73 z-score. Work on “CCGATTAACATCAATTTACCCACTGATGTTAATCGGGTCTTGATTCGCTTGACGCTGCTG” yielded a binding signal of 2.06 z-score. “CCGATTAACATCAGCTTGGGAAATGATGTTAATCGGGTCTTGATTCGCTTGACGCTGCTG” gave a binding signal of 1.1 z-score. “CCGATTAACATCATGGGTGGGAATGATGTTAATCGGGTCTTGATTCGCTTGACGCTGCTG” gave a binding signal of 1.32 z-score. For “CCGATTAACATCAGGGAAAGTAATGATGTTAATCGGGTCTTGATTCGCTTGACGCTGCTG”, the binding signal was 3.58 z-score. “CCGATTAACATCAGAAAATTACCTGATGTTAATCGGGTCTTGATTCGCTTGACGCTGCTG” was tested, and the binding signal was 4.34 z-score. “CCGATTAACATCACGGACTCCCCTGATGTTAATCGGGTCTTGATTCGCTTGACGCTGCTG” gave a binding signal of 3.34 z-score. “CCGATTAACATCAGGGAATTACATGATGTTAATCGGGTCTTGATTCGCTTGACGCTGCTG” showed a binding signal of 3.82 z-score. In the case of “CCGATTAACATCAGAAATCCCACTGATGTTAATCGGGTCTTGATTCGCTTGACGCTGCTG”, the binding signal was 2.66 z-score. For “CCGATTAACATCAAAGTGTCCCCTGATGTTAATCGGGTCTTGATTCGCTTGACGCTGCTG”, the binding signal was 3.85 z-score. “CCGATTAACATCACGGGACTCCCTGATGTTAATCGGGTCTTGATTCGCTTGACGCTGCTG” showed a binding signal of 3.14 z-score. “CCGATTAACATCAAACACCCCCCTGATGTTAATCGGGTCTTGATTCGCTTGACGCTGCTG” gave a binding signal of 4.57 z-score. Work on “CCGATTAACATCACGGAAAACCCTGATGTTAATCGGGTCTTGATTCGCTTGACGCTGCTG” yielded a binding signal of 2.12 z-score. “CCGATTAACATCAAATGGGAATTTGATGTTAATCGGGTCTTGATTCGCTTGACGCTGCTG” showed a binding signal of 3.42 z-score. “CCGATTAACATCAGATGTCCCCCTGATGTTAATCGGGTCTTGATTCGCTTGACGCTGCTG” showed a binding signal of 3.96 z-score. “CCGATTAACATCACGGAACTCCCTGATGTTAATCGGGTCTTGATTCGCTTGACGCTGCTG” gave a binding signal of 3.05 z-score. Sequence “CCGATTAACATCAAAAAAACCCATGATGTTAATCGGGTCTTGATTCGCTTGACGCTGCTG” has a binding signal of 4.37 z-score. With “CCGATTAACATCAGGGGTTTCCATGATGTTAATCGGGTCTTGATTCGCTTGACGCTGCTG” the binding signal was 4.95 z-score. For “CCGATTAACATCACTGGGAAAACTGATGTTAATCGGGTCTTGATTCGCTTGACGCTGCTG”, the binding signal was 2.39 z-score. Work on “CCGATTAACATCACTGGGAATTCTGATGTTAATCGGGTCTTGATTCGCTTGACGCTGCTG” yielded a binding signal of 3.22 z-score. In the case of “CCGATTAACATCAGGGGAGTGTATGATGTTAATCGGGTCTTGATTCGCTTGACGCTGCTG”, the binding signal was 3.04 z-score. Sequence “CCGATTAACATCAGAGTTTCCCATGATGTTAATCGGGTCTTGATTCGCTTGACGCTGCTG” has a binding signal of 2.22 z-score. In the case of “CCGATTAACATCAGAATTACCCATGATGTTAATCGGGTCTTGATTCGCTTGACGCTGCTG”, the binding signal was 2.83 z-score. Sequence “CCGATTAACATCAGGAGAACCCCTGATGTTAATCGGGTCTTGATTCGCTTGACGCTGCTG” has a binding signal of 3.68 z-score. “CCGATTAACATCAGGATCTTCCCTGATGTTAATCGGGTCTTGATTCGCTTGACGCTGCTG” gave a binding signal of 1.9 z-score. In the case of “CCGATTAACATCAAAACAGCCCCTGATGTTAATCGGGTCTTGATTCGCTTGACGCTGCTG”, the binding signal was 4.54 z-score. Work on “CCGATTAACATCAGACTGGGAAATGATGTTAATCGGGTCTTGATTCGCTTGACGCTGCTG” yielded a binding signal of 1.43 z-score. With “CCGATTAACATCATTTCCCAAAATGATGTTAATCGGGTCTTGATTCGCTTGACGCTGCTG” the binding signal was 1.56 z-score. “CCGATTAACATCACCCAGGGAAATGATGTTAATCGGGTCTTGATTCGCTTGACGCTGCTG” showed a binding signal of 2.01 z-score. With “CCGATTAACATCACGGGTTTTTCTGATGTTAATCGGGTCTTGATTCGCTTGACGCTGCTG” the binding signal was 3.63 z-score. Sequence “CCGATTAACATCAATGTCCCCCCTGATGTTAATCGGGTCTTGATTCGCTTGACGCTGCTG” has a binding signal of 3.89 z-score. With “CCGATTAACATCAAGGAATACCCTGATGTTAATCGGGTCTTGATTCGCTTGACGCTGCTG” the binding signal was 4.19 z-score. Work on “CCGATTAACATCAAATATTCCCATGATGTTAATCGGGTCTTGATTCGCTTGACGCTGCTG” yielded a binding signal of 2.88 z-score. “CCGATTAACATCAGGGCAGCCCCTGATGTTAATCGGGTCTTGATTCGCTTGACGCTGCTG” gave a binding signal of 4.31 z-score. “CCGATTAACATCACCAAAATCCCTGATGTTAATCGGGTCTTGATTCGCTTGACGCTGCTG” showed a binding signal of 2.9 z-score. In the case of “CCGATTAACATCAGGAAGTTCCCTGATGTTAATCGGGTCTTGATTCGCTTGACGCTGCTG”, the binding signal was 3.79 z-score. With “CCGATTAACATCAGGGGACGCACTGATGTTAATCGGGTCTTGATTCGCTTGACGCTGCTG” the binding signal was 4.28 z-score. With “CCGATTAACATCAGGGGGGGCACTGATGTTAATCGGGTCTTGATTCGCTTGACGCTGCTG” the binding signal was 3.87 z-score. Sequence “CCGATTAACATCATGGTGGGAAATGATGTTAATCGGGTCTTGATTCGCTTGACGCTGCTG” has a binding signal of 2.18 z-score.
